Screening data (PubChem BioAssay)
Hits are enriched below; roughly 6.3% of the tested compounds scored in any of these assays.
ATXN2 expr inh: Primary qHTS for Inhibitors of ATXN expression. 360,000 tested, 0.72% active. Potency, µM (highest dose often 57 µM), without a hit: top-dose activity change, negative = inhibition, most hits filed as inhibitors. AID 1745845, 2022. HEK-293 ATXN2-luciferase reporter, luminescence, 24 h; also: % is scaled to controls: 0 for no effect and ±100 for the full control effect; nearly all actives have a fitted effect of over 55% in size
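ATXN2-luciferase reporter cells (luciferase flanked by upstream and downstream ATXN2 gene portions) were treated 24 h at 37 °C with compounds at up to 57 uM. SteadyGlo luminescence gave expression; GF-AFC fluorescence gave viability.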
TGFb SMAD3 inh: qHTS for Inhibitors of TGF-b; AID 588855, 2011; 410,000 tested, 1.2% active; Potency, µM (series often up to 46.1 µM), for inactives: at the highest dose activity, negative = inhibition, actives largely listed as inhibitors; HepG2 CAGA-GFP TGF-b/SMAD3 reporter, GFP fluorescence, 18 h; TGF-beta stimulated, 500 pg/mL final; also: % is scaled to controls: 0 for no effect and ±100 for the full control effect; nearly all actives have a fitted effect of over 65% in size
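TGF-beta reporter screen: HEPG2 CAGA-GFP, 1% FBS, 500 pg/mL TGF-beta final, 18 h; per-cell GFP summed per well; curves fitted and categorized by class.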
RORgamma inh: qHTS for inhibitors of ROR gamma transcriptional activity. 310,000 tested, 5.4% active. Drosophila S2 Gal4-RORgamma UAS-luciferase reporter, 20 h. Potency, µM (top dose mostly 53.6 µM), without a hit: top-dose activity change, negative = inhibition, most hits filed as inhibitors. Nuclear receptor ROR-gamma (Mus musculus), P51450; also: % is scaled to controls: 0 for no effect and ±100 for the full control effect; nearly all actives have a fitted effect of over 60% in size
Target sequence (P51450 whole entry, looked up, the tested form may be a part): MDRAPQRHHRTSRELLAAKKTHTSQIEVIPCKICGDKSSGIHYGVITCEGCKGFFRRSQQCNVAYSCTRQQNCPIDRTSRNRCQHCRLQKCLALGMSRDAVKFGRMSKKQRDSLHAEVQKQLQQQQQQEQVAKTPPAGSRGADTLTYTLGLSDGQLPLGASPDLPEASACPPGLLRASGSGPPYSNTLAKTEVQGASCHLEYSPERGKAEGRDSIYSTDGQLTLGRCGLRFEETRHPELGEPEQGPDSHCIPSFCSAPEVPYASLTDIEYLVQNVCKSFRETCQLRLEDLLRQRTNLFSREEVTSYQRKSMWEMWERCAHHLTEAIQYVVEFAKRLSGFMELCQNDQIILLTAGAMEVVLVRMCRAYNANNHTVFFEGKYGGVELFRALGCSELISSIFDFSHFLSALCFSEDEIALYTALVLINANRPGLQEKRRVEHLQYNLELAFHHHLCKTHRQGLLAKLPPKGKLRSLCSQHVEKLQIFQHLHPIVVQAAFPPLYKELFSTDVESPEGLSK
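Read-out: Photinus luciferase luminescence; inhibitors lower reporter signal. Insect Schneider cells with Gal4-ROR gamma fusion under metallothionein promoter, UAS reporter; 700 uM final copper sulfate induction, 20 hr, ambient temperature.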
ATXN viability: Viability Counterscreen for Primary qHTS for Inhibitors of ATXN expression. S2 cells (HEK-293 line with an ATXN2-luciferase reporter) viability, CellTiter-Fluor protease fluorescence, 24 h. Potency, µM (highest dose often 56.7 µM), hits mostly cytotoxic. 400,000 tested, 0.49% active. AID 651635, 2014; also: nearly all actives have a fitted effect of over 40% in size
VP16 counter: VP16 counterscreen qHTS for inhibitors of ROR gamma transcriptional activity. Drosophila S2 Gal4-VP16 UAS-luciferase, luminescence, 20 h. Potency, µM (titrated, usually from 53.6 µM), for the others: at the highest dose activity, negative = inhibition, actives largely listed as inhibitors. 310,000 tested, 3.5% active. AID 2546, 2010;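 also: Gal4-VP16 expression switched on by copper sulfate through the metallothionein promoter; % is scaled to controls: 0 for no effect and ±100 for the full control effect; nearly all actives have a fitted effect of over 50% in size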
HepG2 viability: qHTS for Inhibitors of TGF-b: Cytotox Counterscreen; HepG2 CAGA-GFP viability, ATP luminescence, 18 h; Potency, µM (top dose mostly 46.1 µM), for the others: at the top dose activity change, negative = cytotoxicity, usual class: cytotoxic; 410,000 tested, 0.76% active
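CellTiter-Glo luminescence gave cytotoxicity after 18 hours at 37 degrees C. The cells were HepG2 CAGA-GFP in 1% FBS DMEM, stimulated with 500 pg/mL TGF-beta after compound addition. %Activity was normalised to no-cell wells (complete cell-killing) and DMSO (no toxicity), and curves were fitted and classified.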
Numbers without * were called inactive; i = inactive; ? = inconclusive; . = no result shown; [ ] = dose if it differs, or a comment. Calls follow the shape of the dose curve; as a rule, active = well fitted curve in the direction sought with a large enough effect; inconclusive = small, poorly fitted or top-dose-only effect, or another doubt; inactive = no such curve, though single readings can be large; an effect the other way counts as inactive or inconclusive. Potency is read from the fitted curve at half-maximal effect.

SMILES	ATXN2 expr inh	TGFb SMAD3 inh	RORgamma inh	ATXN viability	VP16 counter	HepG2 viability
O=c1[nH]nc(CNc2ccc(C(F)(F)F)cc2)c2ccccc12	.	-11.5%	?	i	1.1%	0.9%
COc1ccc2nc(N(CCN(C)C)C(=O)/C=C/c3cccs3)sc2c1	.	?	8.4%	?	-1.7%	-90.0%
Cc1ccc(/C=N/NC(=O)Cc2ccc(Cl)cc2)c(O)c1	?	?	0.224µM*	?	0.562µM*	-53.4%
O=[N+]([O-])c1ccc2c(c1)/C(=C/c1ccc(C=S)cc1)C=C2	.	-7.8%	.	.	.	-0.9%
CC(=O)NNC(=O)CC(=O)Nc1nc(C23CC4CC(CC(C4)C2)C3)cs1	-19.7%	-11.3%	-6.1%	i	0.9%	5.5%
Cc1ccc(-n2ncc(C(=O)NCCN3CCOCC3)c2C2CCN(C(=O)OC(C)(C)C)CC2)c(C)c1	-10.3%	-10.7%	.	i	.	-30.8%
COc1ccc(C)cc1NC(=O)CSc1nc(=O)n(Cc2ccccn2)c2c1CCC2	-15.6%	8.91µM*	.	i	.	-31.9%
O=C(NCc1nnc2n1CCN(Cc1ccc(C(F)(F)F)cc1)CC2)c1cccc(F)c1	.	.	.	i	.	.
C[C@H](NC(=O)c1nc[nH]c1C(=O)N1CCN(C(=O)OC(C)(C)C)CC1)C(=O)OC(C)(C)C	0.6%	-0.9%	.	i	.	4.1%
CCOc1ccc(Br)cc1C(=O)N/N=C/c1ccccn1	-20.6%	12.6%	11.2µM*	i	2.1%	-2.3%
CN(C)C(=S)Nc1ccc2c(c1)OCCO2	25.4%	14.2%	-7.6%	i	7.3%	8.8%
CCOc1ccc(N/C=C/C(=O)c2ccccc2)c([N+](=O)[O-])c1	-42.2%	-4.8%	7.08µM*	i	7.08µM*	-57.0%
c1ccc(-c2csc(Nc3cccnc3)n2)nc1	61.5%	-7.7%	?	i	12.6%	-10.8%
C=CCN(C)NC(=O)Nc1ccccc1	-1.6%	-8.4%	20.2%	i	-0.1%	0.5%
CC1CCCN(CCCNC(=O)c2cc3c(s2)-c2ccccc2OC3)C1 (stereo not drawn)	-21.8%	?	-18.5%	?	-9.6%	-57.9%
S=C(Nc1ccccc1)Nc1nc2ccccc2n1CCOc1ccccc1	?	4.8%	1.12µM*	i	7.08µM*	-44.9%
c1ccc2c(c1)ccn2-n1ccc2ccccc21	.	15.8µM*	.	.	.	-57.5%
CC(C)(C)C1CCc2c(sc(N)c2C(N)=O)C1 (stereo not drawn)	-10.2%	-16.6%	0.0%	i	15.8µM*	-2.0%
O=C(Nc1nnc(-c2ccc(F)cc2)o1)c1cc(Cl)sc1Cl	?	?	3.16µM*	i	2.51µM*	-27.7%
COc1ccc(-c2[nH]c(-c3ccc(F)cc3)nc2SCC(=O)NC2CCCC2)cc1	1.8%	?	?	?	1.2%	-22.4%
Cc1nc(CN(C)C(=O)c2cc(COc3ccc4ncccc4c3)on2)cs1	-11.3%[11.3 µM]	-23.5%	?	i	6.31µM*	-32.1%
Cc1cccc(NC(=O)CCCN2C(=S)NC(C)(C)CC2C)c1C (stereo not drawn)	-18.6%	1.4%	11.2µM*	i	-24.1%	-1.3%
COc1ccccc1NC(=S)NC(=O)CC(C)C	0.8%	6.6%	2.24µM*	i	12.6µM*	-10.7%
CCOCCCn1c(-c2ccc(Cl)cc2)n[nH]c1=S	-5.9%	-1.4%	5.01µM*	i	10µM*	-3.8%
COCCCNc1nc(N)c([N+](=O)[O-])c(Nc2cc(OC)ccc2OC)n1	-11.0%	?	-9.4%	i	-6.3%	-14.8%
CC(=O)c1ccc(S(=O)(=O)NCCC(=O)OCC(=O)N(Cc2ccccc2)C(C)(C)C)cc1	3.6%	?	.	i	.	0.4%
CCCN(Cc1ccccc1)C(=S)Nc1ccc(SC(F)F)cc1	-5.4%	?	8.91µM*	i	?	9.2%
